Assay results published in PubChem BioAssay AID588335 (The Scripps Research Institute Molecular Screening Center, 2011).
Among all 360,000 compounds or so, about 4,500 (1.2%) were called active. The sample as a whole holds a higher share of actives than the screen did. A number with no mark means an inactive call. No stated cut-off is given here; in the data, active means inhibition above about 30%; inactive means the rest.

Assay: inhibition of GDH and TPI enzymes – biochemical, absorbance, full deck, artefact control for M. tuberculosis FBA inhibitor project, primary screen (AID 588335);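 further: 0% = DMSO wells and 100% = wells lacking the enzyme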
Conditions: GDH-TPI coupled enzyme counterscreen, NADH absorbance; at 4.8 µM; stronger effect = higher value

Row | SMILES | inhibition
1 | Fc1cc(Br)ccc1NC(=S)Nc1cccnc1 | -0.63%
2 | CCc1nc2cccnc2n1-c1ccc(C(=O)O)cc1 | 0.86%
3 | COc1cc(OC)cc(-c2c(-c3cccs3)c3cc(-c4ccc(OC)nc4)ccc3n2C)c1 | 23.8%
4 | Cc1ccc(S(=O)(=O)N2CCOCC2)cc1C(=O)OC1CCCCC1=O (stereo not given) | -12.1%
5 | COc1ccc(CCC(=O)N2CCN(S(=O)(=O)c3ccc(OC)cc3)CC2)cc1 | 1.81%
6 | CCCSC1=C(C#N)C(c2ccccc2C)C(C(=O)OC)C(=O)N1 (stereo not given) | 3.67%
7 | CCN(c1ccc(NC(=O)COC(=O)CCc2nc3ccccc3n2-c2ccccc2)cc1)C(C)C | 8.52%
8 | COc1cccc(-c2nc3ccc(N4CCN(C)CC4)cc3[nH]2)c1 | 31.7% (active)
9 | O=S(=O)(Cc1nnnn1-c1ccccc1)c1ccccc1 | -3.16%
10 | O=C(NCCCN1CCCCCC1)c1ccc(N2CCCC2=O)cc1 | 3.81%
11 | CCN(CC)C(=O)c1sc(NC(=O)c2ccco2)c(C#N)c1C | 33.3% (active)
12 | O=C(NC1CC1)C1=C[C@H](c2coc3ccccc3c2=O)C[C@H](OCCCCO)O1 | 1.68%
13 | CN(CCO)c1ccc(/C=N/Nc2nncc3ccccc23)cc1 | 15.2%
14 | OCCNc1nc2ccccc2n1-c1ncnc2sc3c(c12)CCC3 | 7.12%
15 | O=C(COC(=O)c1ccc(O)cc1O)c1ccc2c(c1)OCCO2 | -0.63%
16 | O=C(N/N=C/c1ccc(Br)o1)c1cncc(Br)c1 | 33.6% (active)
17 | Cc1ccc2oc(=O)c3cnn(CC(=O)N(Cc4ccco4)C4CCCCC4)c3c2c1 | 0%
18 | COc1ccc2sc(-c3ccc(N(C)C)cc3)c(-c3ccc4cc[nH]c4c3)c2c1 | 33.5% (active)
19 | CC(C)C(=O)N1CC(=O)Nc2ccc(F)cc2C1c1ccc(F)cc1 (stereo not given) | 2.76%
20 | COc1cc(NC(=O)CCNC(=O)Cn2ccc3ccccc3c2=O)cc(OC)c1OC | -1.5%
21 | CCN(CC)CC(=O)Nc1nn(-c2ccccc2)nc1C(N)=O | -4.59%
22 | O=S(=O)(NCc1ccccc1Cl)c1cnc[nH]1 | 5.02%
23 | COc1cc(OC)cc(C(=O)Nc2ccc(-c3nc4ccccc4o3)c(O)c2)c1 | 31.5% (active)

Row | SMILES | inhibition
24 | COc1ccc2ccccc2c1CNCc1ccccn1 | -14.6%
25 | O=C(CNC(=O)C1COc2ccccc2O1)N/N=C/c1cc(Br)c(O)c(Br)c1 (stereo not given) | 33.5% (active)
26 | O=C(C[C@H]1C[C@H]2c3cc(NS(=O)(=O)c4ccc(F)cc4)ccc3O[C@H]2[C@H](CO)O1)NCc1cc(F)ccc1F | -2.37%
27 | CCOC(=O)c1sc(NC(=O)CSc2n[nH]c(CC)n2)nc1C | -0.63%
28 | CCc1ccc(-n2c(SCc3cc(=O)n4cc(Br)ccc4n3)nc3[nH]ncc3c2=O)cc1 | 24%
29 | CC(C)(C)c1ccc(S(=O)(=O)NC(=O)C2(C)CCN2C(=O)CC2CC2)cc1 (stereo not given) | 0.89%
30 | COC(=O)c1cc(C(=O)CSc2nc(C)cc(C)n2)ccc1O | 31.6% (active)
31 | Cc1ccc(Cn2c(NC(=O)c3ccco3)nc3ccccc32)cc1 | 37.1% (active)
32 | C=CCn1c(CCNC(=O)c2cccs2)n[nH]c1=S | -2.53%
33 | Cc1ccc(C(=O)N/C(=C/c2cccs2)C(=O)N2CCCCC2)cc1 | 1.16%
34 | O=C(NC1CCCCC1)C1CCC(CNS(=O)(=O)c2ccccc2)CC1 (stereo not given) | -8.09%
35 | CC1CC(=NNC(=O)C2COc3ccccc3O2)CC(C)(C)C1 (stereo not given) | -8.18%
36 | O=C1C(=O)N(CCCN2CCOCC2)C(c2ccc([N+](=O)[O-])cc2)/C1=C(\O)c1ccc2c(c1)OCCO2 (stereo not given) | 33.9% (active)
37 | C=CCn1c(=NC(=O)c2cccs2)sc2cc(NC(C)=O)ccc21 | 31.8% (active)
38 | COc1ccc(OC)c(/C=N/NC(=O)CSc2nnc(C)n2-c2ccccc2)c1 | 30.2%
39 | CCC(=O)Nc1c(S(=O)(=O)c2ccccc2)c2nc3ccccc3nc2n1Cc1ccccc1 | 27%
40 | O=C(CNC(=O)C(c1ccccc1)c1ccccc1)N/N=C\c1ccc2c(c1)OCO2 | 6.25%
41 | COc1cc(/C=C(/NC(=O)c2ccccc2)C(=O)Nc2cccc(O)c2)c([N+](=O)[O-])cc1OC | 11.6%
42 | CCn1cc(/C=C(\NC(=O)c2cc(OC)c(OC)c(OC)c2)C(=O)N2CCN(C)CC2)c2ccccc21 | 27.5%
43 | CCN1C(=O)[C@H]2[C@@H](c3ccccc3)N[C@]3(CCCN(Cc4ccc(C)cc4)C3=O)[C@H]2C1=O | -3.32%
44 | O=C(NCCN1C(=O)S/C(=C\c2cccnc2)C1=O)c1cccc(OC(F)F)c1 | 8.86%
45 | Cc1occc1C(=O)N/N=C/c1ccc(-c2cccc([N+](=O)[O-])c2)o1 | 34% (active)
46 | CCc1nnc(NC(=O)/C=C/c2ccc(C)o2)s1 | 40.7% (active)

Row | SMILES | inhibition
47 | CC(C)OCCCNC(=O)CNC(=O)c1cccs1 | 3.27%
48 | Cc1cc(=O)oc2c3c(cc(OCC(=O)N[C@H](C(=O)O)c4ccccc4)c12)OC(C)(C)CC3 | 31.4% (active)
49 | Cc1ccc(CNC(=O)CCNC(=O)Cn2ccc3ccccc3c2=O)cc1 | 7.19%
50 | COc1ccc(C2=Nn3c(nnc3-c3ccccc3OC)SC2)cc1OC1CCCC1 | 31.1% (active)
51 | Cn1c(=NC(=O)c2cnccn2)sc2ccccc21 | 29.1%
52 | CN(C(=O)CSc1nc(C2CC2)nc2ccccc12)c1nc(-c2ccccc2)cs1 | 8.44%
53 | CCOc1cc(/C=N/NC(=O)c2ccncc2)cc(Br)c1O | 0%
54 | COCCCN1C(=O)C(=O)/C(=C(/O)c2ccc(S(=O)(=O)N3CCOCC3)cc2)C1c1ccc(F)cc1 (stereo not given) | 31% (active)
55 | COc1cccc(-c2sc3ccc(OC)cc3c2-c2ccc(OCCN3CCCCC3)cc2)c1 | 0.91%
56 | COc1cc(/C=C/C(=O)OCC(=O)N2CCOCC2)ccc1OCC#N | 5.68%
57 | COc1ccc(N/N=C2/CCCCC2=O)cc1 | 1.13%
58 | COc1ccc(C2=NS(=O)(=O)N(C)C(C(=O)NC(C)c3ccccc3)=C2)cc1 (stereo not given) | 23.1%
59 | CCOc1ccc(/C=N\NC(=O)c2c(C)nc3cc(C)ccn23)cc1 | 21.5%
60 | Cn1c(Cn2nnc3ccccc32)nnc1SCC(=O)c1ccccc1F | -1.22%
61 | CC(Oc1ccccc1[N+](=O)[O-])C(=O)N/N=C/c1ccoc1 (stereo not given) | 5.72%
62 | Cc1ccc(C)c(NC2=NCC(=O)N2c2ccc3c(c2)OCCO3)c1 | -1.83%
63 | O=C1CC(c2ccccc2)C(=O)N2C(=O)CC(c3ccccc3)C(=O)N12 (stereo not given) | 1.76%
64 | CN(C)C(=O)CCc1ccc2c3c([nH]c2c1)[C@]1(C)[C@@H](C(=O)N2CCOCC2)C[C@H](CC(=O)NCCc2ccccn2)C(=O)N1CC3 | 3.64%
65 | O=C1N=C(N2CCc3ccccc3C2)S/C1=C\c1ccc(O)cc1 | 33.1% (active)
66 | NC(=O)c1nsc(C(=O)N(CCCN2CCOCC2)C(C(=O)NC2CCCCC2)c2ccc(Cl)cc2)c1N (stereo not given) | 3.02%
67 | Cc1ccc(OCCCC(=O)Nc2ccc(S(=O)(=O)Nc3cc(C)nc(C)n3)cc2)cc1 | -1.42%
68 | CCn1c(O)c(N=NC(=O)c2cccc(S(=O)(=O)N3CCCCC3)c2)c2ccccc21 | 4.32%
69 | Cc1c(C(=O)NCCN2C(=O)S/C(=C\c3cccs3)C2=O)cccc1[N+](=O)[O-] | 39.5% (active)

Row | SMILES | inhibition
70 | CC(=O)c1ccc(N2CCN(C(=O)CCNC(=O)Cn3ccc4ccccc4c3=O)CC2)cc1 | 34.2% (active)
71 | CCOC(=O)N1CCN(C(=O)c2ccc3nc4cc(Cl)ccc4c(=O)n3c2)CC1 | -6.67%
72 | CCOc1ccccc1-c1cc(C(=O)N/N=C(\C)c2cccnc2)c2ccccc2n1 | 19.2%
73 | CC(C)(C)OC(=O)N/N=C/c1ccc(C(=O)O)cc1 | -4.41%
74 | Cc1cc(NCc2ccco2)n2c(nc3ccccc32)c1C#N | 8.76%
75 | CN1CCN(CCCNC(=O)c2cc3c(=O)oc4ccccc4c3s2)CC1 | 31.1% (active)
76 | Cc1cc(Cl)ccc1C(=O)C1CCCN(C(=O)c2ccc3c(c2)OCO3)C1 (stereo not given) | 4.42%
77 | COC(=O)c1cc(S(=O)(=O)N2CCC(C(N)=O)CC2)oc1C | 0.74%
78 | Cc1noc(COc2ccccc2OCc2onc(C)c2Cl)c1Cl | -5.03%
79 | CC(=O)c1cnc(-c2ccccc2)s1 | 10.1%
80 | O=C(NCC(=O)N1CCCCCCC1)c1ccccc1Cl | 9.24%
81 | COc1ccc(C2NCCCC2c2ccccc2)cc1 (stereo not given) | -3.45%
82 | CC(C(=O)N(C)CC(=O)Nc1ccccc1C(F)(F)F)N1C(=O)c2ccccc2C1=O (stereo not given) | -1.08%
83 | Cc1cccc(C)c1NC(=S)N(Cc1cccnc1)Cc1ccccc1Cl | 0.63%
84 | COc1ccc(Cl)cc1C=CC=Nc1ccc(S(N)(=O)=O)cc1 | 5.17%
85 | COc1ccc(C2/C(=C(/O)c3ccc(OC(C)C)cc3)C(=O)C(=O)N2CCCN2CCOCC2)cc1 (stereo not given) | 11.5%
86 | CCSc1nc2sc3c(c2c(=O)n1-c1ccc(C)cc1)CCN(C)C3 | 30.7% (active)
87 | CCc1c(C)n([O-])c2c([n+]1=O)CCCCC2 | 6.72%
88 | Cc1c(/C=N/N2C(=O)C3C4C=CC(C4)C3C2=O)c2ccccc2n1C (stereo not given) | 21.5%
89 | O=C(Nc1ccccc1F)c1cc(S(=O)(=O)N2CCCCC2)cs1 | -3.77%
90 | COc1cccc(C(=O)NC(=O)Nc2nc(C)cc(C(F)(F)F)n2)c1 | -10%
